GPR151 ag: activators of human GPR151 | PathHunter beta-arrestin GPR151 cells, luminescence | activation, % at 11.2 µM | Q8TDV0 | AID 1508602 | 650,000 compounds, 1% hits; in the data active = activation above about 4.9%
TEAD-YAP inh: TEAD-YAP interaction inhibition. HEK-TIYL cells, TEAD-Gal4/YAP UAS-luciferase luminescence. inhibition, % at 9.12 µM. 640,000 compounds, 1.4% hits; in the data active = inhibition above about 32%
FBW7 activator: activators of human E3 ligase FBW7; AlphaScreen FBW7–phospho-cyclin E peptide binding, activator screen; 650,000 compounds, 0.13% hits; AID 1259310; normalized activity (activation), % at 26.1 µM; Q969H0; in the data active = normalized activity above about 1.9%;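 also: purified mutant Fbw7 with reduced substrate affinity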
Target sequence (Q969H0 whole entry, looked up): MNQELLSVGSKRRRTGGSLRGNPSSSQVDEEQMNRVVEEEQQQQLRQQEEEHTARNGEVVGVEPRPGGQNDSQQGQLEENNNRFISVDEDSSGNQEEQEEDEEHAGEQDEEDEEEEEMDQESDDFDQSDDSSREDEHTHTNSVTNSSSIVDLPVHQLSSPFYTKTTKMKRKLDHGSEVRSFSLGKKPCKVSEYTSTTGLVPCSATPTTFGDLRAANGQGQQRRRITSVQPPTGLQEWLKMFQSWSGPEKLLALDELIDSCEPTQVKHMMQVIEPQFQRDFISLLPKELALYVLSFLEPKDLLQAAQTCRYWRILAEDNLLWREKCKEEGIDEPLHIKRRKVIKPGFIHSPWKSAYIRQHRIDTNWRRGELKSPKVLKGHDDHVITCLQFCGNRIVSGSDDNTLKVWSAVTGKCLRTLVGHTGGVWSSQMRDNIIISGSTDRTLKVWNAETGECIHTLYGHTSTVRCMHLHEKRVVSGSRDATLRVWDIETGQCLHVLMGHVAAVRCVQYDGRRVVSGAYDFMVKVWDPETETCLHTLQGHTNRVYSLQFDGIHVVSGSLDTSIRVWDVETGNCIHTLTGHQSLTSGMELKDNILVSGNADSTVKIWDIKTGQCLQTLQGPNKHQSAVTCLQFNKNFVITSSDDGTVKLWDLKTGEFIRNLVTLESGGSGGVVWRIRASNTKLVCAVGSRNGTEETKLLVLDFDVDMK
MITF primary: human MITF inhibition, primary screen | 650,000 compounds, 0.91% hits | AID 1259374 | O75030 | AlphaScreen MITF homodimerization, bead proximity signal | inhibition, % at 2.6 µM; in the data active = inhibition above about 50%
GPR151 confirm: human GPR151 activation, confirmation screen | shares compounds with GPR151 ag | GPR151 PathHunter beta-arrestin cells, luminescence, 90 min; % of EA-reagent control over plate median | activation, % at 11.2 µM | 6,700 tested, under 10 active;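 active = mean percent activation across replicates above the confirmation screen cutoff of 4.91%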
GPR119 ag: counter-screen for GPR151 activators: effect on human GPR119. shares compounds with GPR151 ag. GPR119 PathHunter beta-arrestin cells, luminescence, 90 min; 0 = compound-well median, 100 = enzyme-acceptor control. activation, % at 11.2 µM. 6,700 compounds, 0.3% hits. AID 1508611;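 active = mean percent activation in the counterscreen above 29.09%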;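 also: counterscreen on off-target GPR119 to flag nonselective hits from the GPR151 activator screen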
Of the large screens only hits and unclear results are named; the others gave an inactive call (follow-up assays come after a bar, where shown). The list is not random: actives were taken first. Their share in the collection is about 3.4%.

CC(C)CCOc1ccc(-c2nn(-c3ccccc3)cc2/C=c2\sc3nc(-c4cccs4)nn3c2=O)cc1	GPR151 ag 7.0 | GPR151 confirm inactive | GPR119 ag inactive
COc1ccc(C2Nc3ccccc3S(=O)(=O)N2Cc2ccccc2)cc1[N+](=O)[O-] (centres undefined)	none
Cc1cc(NC(=O)C(C)N(c2ccc(Cl)cc2)S(C)(=O)=O)ccc1Br (centres undefined)	GPR151 ag 6.4 | GPR151 confirm inactive | GPR119 ag inactive
O=C(O)c1ccc(CNCc2ccc(Cl)cc2Cl)cc1	GPR151 ag 8.9 | GPR151 confirm inactive | GPR119 ag inactive
Cc1n[nH]c(C)c1CCC(=O)N/N=C/c1ccc(Cl)cc1	GPR151 ag 6.0 | GPR151 confirm inactive | GPR119 ag inactive
NS(=O)(=O)c1ccc(CCNC(=O)c2cccc(C#CC3(O)CCCCC3)c2)cc1	GPR151 ag 5.0 | GPR151 confirm inactive | GPR119 ag inactive
CCN(c1ccccc1)c1ncnc2c1cnn2-c1cccc(C)c1	none
CN(c1ccc(Cl)cc1)S(=O)(=O)c1ccc2[nH]cc(C(=O)NCCC3=CCCCC3)c(=O)c2c1	none
O=C(NCCc1ccc2c(c1)OCCO2)c1cc2c(s1)CCC2	none
COc1ccc(-c2cnn3c(N4CCC[C@H]4CO)ccnc23)cc1OC	none
CSc1ccc2nc(NC(=O)c3cccc(Cl)c3)sc2c1	none
COc1ccc(CNC(=O)CSc2nnc(NC(=O)c3ccccc3Cl)s2)cc1	GPR151 ag 6.3 | GPR151 confirm inactive | GPR119 ag inactive
O=C(Nc1ccc2c(c1)OCO2)c1cc(-c2ccccc2F)no1	GPR151 ag 5.2 | GPR151 confirm inactive | GPR119 ag inactive
CCOC(=O)C(NC(=O)c1cc2nc(-c3cccs3)cc(C(F)(F)F)n2n1)C(=O)OCC	none
CCCC(=O)Nc1nnc(S(=O)(=O)N(CC)c2ccc(Cl)cc2)s1	none
CCOc1cc(CNCCO)ccc1OCc1ccccc1	none
CCC(C)NC(=O)CN(c1cccc(C(F)(F)F)c1)S(=O)(=O)c1ccccc1 (centres undefined)	GPR151 ag 10.0 | GPR151 confirm inactive | GPR119 ag inactive
O=C(NCc1cccs1)NC1CC(=O)N(c2cccc(F)c2)C1 (centres undefined)	GPR151 ag 5.0 | GPR151 confirm inactive | GPR119 ag inactive
CCCNC(=O)c1cc(-c2ccccn2)nc2ccccc12	none
COc1cccc(NC(=O)CSc2nc3nc(C)c(Cc4ccc(Cl)cc4)c(C)n3n2)c1	none
CC(=O)N1CC[C@@H](NC(=O)c2cccc(-n3cc(NC(=O)Cc4ccccc4)cn3)c2)C1	none
Cc1nn2c(-c3ccccc3)csc2nc1=O	none
CCc1nc(N)c(C#N)c(-c2ccc([N+](=O)[O-])cc2)c1C	GPR151 ag 5.3 | GPR151 confirm inactive | GPR119 ag inactive
O=C1CN(S(=O)(=O)c2ccc3ccccc3c2)c2ccccc2N1	none
CCc1ccccc1-n1c(SCC(=O)NC)nnc1-c1cccnc1	GPR151 ag 7.6 | GPR151 confirm inactive | GPR119 ag inactive
CCCC(=O)NCCc1ccc(F)cc1	GPR151 ag 19 | GPR151 confirm inactive | GPR119 ag inactive
CSc1nc2ccc(NC(=O)Cn3cnc4ccccc4c3=O)cc2s1	GPR151 ag 5.9 | GPR151 confirm inactive | GPR119 ag inactive
Cn1c(=NC(=O)c2cccs2)sc2cc3c(cc21)OCCO3	none
c1ccc(CNc2nc(-c3ccc(N4CCOCC4)nc3)nc3c2ncn3-c2ccccc2)cc1	GPR151 ag 5.5 | GPR151 confirm inactive | GPR119 ag inactive
CC1=C(C(=O)Nc2ccccn2)C(c2cnc3ccccc3n2)C2=C(CCCC2=O)N1 (centres undefined)	none
CCOc1cc(C=O)ccc1OCCOc1ccccc1OC	GPR151 ag 11 | GPR151 confirm inactive | GPR119 ag inactive
CC1=C(C(=O)Nc2ccc(F)cc2)C(c2ccc(N(C)C)cc2)C2=C(CC(C)(C)CC2=O)N1 (centres undefined)	GPR151 ag 5.6 | GPR151 confirm inactive | GPR119 ag inactive
CCN=c1scc(-c2ccc(F)cc2)n1/N=C/c1ccccn1	none
CCC(=O)Nc1ccc(C(=O)Nc2ccc(C#N)cc2)cc1	none
Cc1ccc(-n2nc3c(c2NC(=O)c2ccc(Cl)c([N+](=O)[O-])c2)CS(=O)(=O)C3)cc1	none
COc1ccccc1CNC(=O)CC1C(=O)NCCN1CCC(C)C (centres undefined)	GPR151 ag 5.8 | GPR151 confirm inactive | GPR119 ag inactive
CCOc1ccc2nc(NC(=O)c3cccs3)sc2c1	none
O=C(Nc1cc2ccccc2cc1NC(=O)c1ccc(Cl)cc1)c1ccc(Cl)cc1	GPR151 ag 5.6 | GPR151 confirm inactive | GPR119 ag inactive
CCOC(=O)c1c(NC(=O)CSc2ccccn2)sc2c1CCCC2	GPR151 ag 6.8 | GPR151 confirm inactive | GPR119 ag inactive
Cc1oc2ccc(Cl)cc2[n+]1CCCS(=O)(=O)O	none
Cc1nc2c(C(=O)NC3CCCC(C)C3C)cnn2c(C)c1Cc1cccc(Cl)c1 (centres undefined)	GPR151 ag 6.5 | GPR151 confirm inactive | GPR119 ag inactive
CN1C(=O)c2ccc(C(=O)Nc3ccccc3I)cc2C1=O	GPR151 ag 5.2 | GPR151 confirm inactive | GPR119 ag inactive
CCC(C)CC(=O)N1CCC(C2(CCC(C)C)NC(=O)N(CCN(C)C)C2=O)CC1 (centres undefined)	GPR151 ag 7.5 | GPR151 confirm inactive | GPR119 ag inactive
c1ccc(Oc2cccc(OCCCCN3CCOCC3)c2)cc1	none
Cn1c(COc2ccc(Cl)cc2)nnc1SCC(=O)NCC(F)(F)F	GPR151 ag 5.1 | GPR151 confirm inactive | GPR119 ag inactive
CCCCNc1nc2ccccc2c2nc(-c3ccncc3)nn12	none
CCOc1ccc(C2C(C(=O)OCc3ccccc3)=C(C)NC3=C2C(=O)CC(c2ccc(Cl)cc2)C3)cc1 (centres undefined)	none
Cc1nnc(N/N=C/c2ccc(Br)cc2)[nH]c1=O	none
Fc1cccc(CSc2nc(Nc3ccc4c(c3)OCO4)c3ccccc3n2)c1	GPR151 ag 5.0 | GPR151 confirm inactive | GPR119 ag inactive
CC(=O)n1cc(/C=C2/N=C(c3ccccc3)OC2=O)c2ccccc21	none
O=C(OCc1ccc(Br)cc1)c1ccc(O)cc1	none
CCN(CC)S(=O)(=O)c1cc([N+](=O)[O-])ccc1N/N=C1/CCCc2ccccc21	none
CCN(CC)C(=O)COc1cc2oc(=O)c(CC(=O)OC)c(C)c2cc1Cl	GPR151 ag 7.1 | GPR151 confirm inactive | GPR119 ag inactive
COc1ccccc1NC(=O)Cn1cnc2sc(C(=O)N3CCN(c4ccccc4)CC3)c(C)c2c1=O	none

From PubChem
